# Assay results reported in PubChem BioAssay (NCATS).
# Records with an inconclusive call do not appear. Where a call stands in place of a potency, no number is given. Activity calls are given as the source filed them. Unless noted, calls follow the shape of the dose curve; as a rule, active = well fitted curve in the direction sought with a large enough effect; inconclusive = small, poorly fitted or top-dose-only effect, or another doubt; inactive = no such curve, though single readings can be large; an effect the other way counts as inactive or inconclusive.
# Tests used:
# [1] = qHTS assay for measurement of the activity of small molecule inhibitors on Zika virus induced Caspase-3 activity in human astrocytoma cells (AID 1224859); also: potency is read from the fitted curve at half-maximal effect
# Method in brief: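 Human SNB-19 astrocytoma cells in RPMI 1640 with 10% FBS receive compound one hour ahead of Zika virus at 2 FFU/cell. After 6 h infection, caspase-3/7 activity is detected by Caspase-Glo luminescence.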
# [2] = qHTS assay to identify small molecule inhibitors of chordoma cells - UCH-1 (AID 1259355); also: nearly all actives have a fitted effect of over 55% in size
# Method in brief: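 Screening used approved and investigational drugs in 15-point titration against 800 seeded cells per well. A fixed combination of auranofin with camptothecin, doxorubicin, rubitecan and topotecan followed compound addition, and growth was scored by CellTiter-Glo after 48hr.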
# [3] = qHTS assay to identify small molecule inhibitors of chordoma cells - UCH-2 (AID 1259356)
# [4] = qHTS profiling of the MIPE4 collection as inhibitors of Plasmodium falciparum (3D7) proliferation (AID 743344; call rule not given here); conditions: P. falciparum 3D7 in erythrocytes, SYBR Green DNA fluorescence, 72 h; at 28.5 µM (top of the series)
# Method in brief: (§1)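 Parasite DNA was quantified by SYBR Green I fluorescence (ex 485, em 535 nm) after overnight lysis in saponin/Triton buffer at room temperature. Cultures at 0.3% parasitemia and 2.5% hematocrit were first exposed to compound for 72 h at 37 C; signals were normalised to artemisinin (0.29 uM) and vehicle wells.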
# [5] = qHTS profiling of the MIPE4 collection as inhibitors of Plasmodium falciparum (DD2) proliferation (AID 743345; call rule not given here); conditions: P. falciparum Dd2 in erythrocytes, SYBR Green DNA, 72 h; at 28.5 µM (top of the series)
# Method in brief: as §1
# [6] = qHTS profiling of the MIPE4 collection as inhibitors of Plasmodium falciparum (DD2) proliferation (Rep 2) (AID 743346; call rule not given here); conditions: P. falciparum Dd2 in erythrocytes, SYBR Green DNA, 72 h; at 28.5 µM (top of the series)
# Method in brief: as §1
# [7] = qHTS profiling of the MIPE4 collection as inhibitors of Plasmodium falciparum (HB3) proliferation (AID 743347; call rule not given here); conditions: P. falciparum HB3 in erythrocytes, SYBR Green DNA, 72 h; at 28.5 µM (top of the series)
# Method in brief: as §1
smiles,measurement,setting,value
O=Cc1ccc(O)c(O)c1O,Potency,[1],inactive
O=C(/C=C/c1ccc(O)c(O)c1)OCCc1ccccc1,Potency,[1],inactive
CN1CCc2cccc3c2C1Cc1ccc(O)c(O)c1-3 (configuration not stated),Potency,[1],inactive
[O-][n+]1ccccc1SSc1cccc[n+]1[O-],Potency,[1],inactive
Nc1ncnc2c1ncn2[C@@H]1O[C@H](COP(=O)(O)CP(=O)(O)OP(=O)(O)O)[C@@H](O)[C@H]1O,Potency,[1],inactive
Cn1cc(C2=C(c3ccc(Cl)cc3Cl)C(=O)NC2=O)c2ccccc21,Potency,[1],inactive
CN(C)CCCO[C@@H]1[C@H]2OC(C)(C)O[C@H]2O[C@@H]1[C@H](O)CO,Potency,[1],inactive
CN(C)C(N)=NCCC[C@H](N)C(=O)O,Potency,[1],inactive
NC(N)=NC(=O)c1nc(Cl)c(N2CCCCCC2)nc1N,Potency,[1],inactive
O=C1/C(=C/c2ccsc2)CC/C1=C\c1cccs1,Potency,[1],inactive
Nc1ncnc2c1c(I)cn2[C@@H]1C[C@H](N)[C@@H](O)[C@H]1O,Potency,[1],inactive
Cc1ccc(C(=O)O[C@H](C(=O)O)[C@@H](OC(=O)c2ccc(C)cc2)C(=O)O)cc1 (tested in a mixture with another compound),Potency,[1],inactive
CN(C)c1ccc(/C=C2\C(=O)Nc3ccccc32)cc1,Potency,[1],10 µM (active)
C=CC(=O)c1ccc(CCCCCC)cc1,Potency,[1],inactive
CC(=O)SCC(CC(=O)c1ccc(C)cc1)C(=O)O (configuration not stated),Potency,[1],inactive
CNCC[C@H](Oc1ccc(C(F)(F)F)cc1)c1ccccc1,Potency,[1],inactive
COc1ccccc1N1CCN(CCCCNS(=O)(=O)c2cccc3c(N(C)C)cccc23)CC1,Potency,[1],inactive
CCCSc1ccc2nc(NC(=O)OC)[nH]c2c1,Potency,[1],inactive
C#C[C@]1(O)CC[C@H]2[C@@H]3CCc4cc(O)ccc4[C@H]3CC[C@@]21C,Potency,[1],inactive
CC(=O)SCC[N+](C)(C)C,Potency,[1],inactive
O=C(O)CC[C@@H](C(=O)O)N1C(=O)c2ccccc2C1=O,Potency,[1],inactive
Oc1ccc(C2CNCc3sccc32)cc1O (configuration not stated),Potency,[1],inactive
N=C(N)SCCc1ccc(CCSC(=N)N)cc1,Potency,[1],inactive
CCCn1c(=O)c2[nH]c(-c3ccc(OCC(=O)NCCN)cc3)nc2n(CCC)c1=O,Potency,[1],inactive
O=C1C(SCCO)=C(SCCO)C(=O)c2ccccc21,Potency,[1],inactive
CNC(=O)[C@H]1O[C@@H](n2cnc3c(NCc4ccc(N)cc4)ncnc32)[C@H](O)[C@@H]1O,Potency,[1],inactive
N#C/C(=C\c1c[nH]c2ccccc12)C(=O)c1ccc(O)c(O)c1,Potency,[1],inactive
O=C(CS)Nc1ccccc1,Potency,[1],inactive
Nc1nc(SCc2ccc([N+](=O)[O-])cc2)c2ncn([C@@H]3O[C@H](CO)[C@@H](O)[C@H]3O)c2n1,Potency,[1],inactive
N#C/C(=C\c1ccc(O)c(O)c1)C(=O)c1ccc(O)c(O)c1,Potency,[1],inactive
N.N.O=C(O)C1(C(=O)O)CCC1.[Pt],Potency,[1],inactive
NCCCCC(=O)O,Potency,[1],inactive
Oc1ccccc1O,Potency,[1],inactive
C#CCN1C(C)=C(C(=O)OC)C(c2cccc([N+](=O)[O-])c2)C(C(=O)OCC)=C1C (configuration not stated),Potency,[1],inactive
O=C(O)/C=C\C(=O)O,Potency,[1],inactive
Cc1ccc(S(=O)(=O)/C=C/C#N)cc1,Potency,[1],inactive
CCCC(=O)OC[C@@H](OC(=O)CCC)[C@@H](OC(=O)CCC)[C@H](Cn1c2nc(=O)[nH]c(=O)c-2nc2cc(C)c(C)cc21)OC(=O)CCC,Potency,[1],inactive
same,Potency,[2],inactive
same,Potency,[3],inactive
C=CCCCCCCCCC(=O)O,Potency,[1],inactive
same,Potency,[2],inactive
O=C(O)c1ccccc1Nc1cccc(C(F)(F)F)c1,Potency,[1],inactive
same,Potency,[2],inactive
same,Potency,[3],inactive
Cc1[nH]cnc1CN1CCc2c(c3ccccc3n2C)C1=O,Potency,[1],inactive
same,Potency,[2],inactive
same,Potency,[3],inactive
Nc1cc(-c2ccncc2)c[nH]c1=O,Potency,[1],inactive
same,Potency,[2],inactive
same,Potency,[3],inactive
C=CC(N)CCC(=O)O (configuration not stated),Potency,[1],inactive
same,Potency,[2],inactive
same,Potency,[3],inactive
CN(C)[C@@H]1C(=O)C(C(=O)NCN2CCCC2)=C(O)[C@@]2(O)C(=O)C3=C(O)c4c(O)cccc4[C@@](C)(O)C3C[C@@H]12 (some centres not stated),Potency,[1],inactive
same,Potency,[2],inactive
same,Potency,[3],inactive
c1ccc2sc(SN3CCOCC3)nc2c1,Potency,[1],inactive
same,Potency,[2],inactive
CCCCCCCCCCCCCCCC(=O)OC(C)C,Potency,[1],inactive
same,Potency,[2],inactive
same,Potency,[3],inactive
Nc1c(CC(=O)O)cccc1C(=O)c1ccc(Br)cc1,Potency,[1],inactive
same,Potency,[2],inactive
same,Potency,[3],inactive
CCCOC(=O)c1ccc(O)cc1,Potency,[1],inactive
same,Potency,[2],inactive
same,Potency,[3],inactive
COC(=O)C1=C(C)NC(C)=C(C(=O)OCC(C)C)C1c1ccccc1[N+](=O)[O-] (configuration not stated),"parasite growth, % of DMSO control",[4],5.69%
same,"parasite growth remaining, % of DMSO control (lower = more inhibition)",[5],15%
same,"parasite growth, % of control (lower = inhibition)",[6],8.98%
same,"growth, % of control",[7],9.44%
same,Potency,[1],inactive
same,Potency,[2],inactive
same,Potency,[3],inactive
O=C(OCc1ccccc1)c1ccccc1,Potency,[1],inactive
same,Potency,[2],inactive
same,Potency,[3],inactive
